Experimental data: PMC4552634, “A New Set of Chemical Starting Points with Plasmodium falciparum Transmission-Blocking Potential for Antimalarial Drug Discovery” (PLoS ONE, 2015)
The campaign covered roughly 13,000 compounds. About 3,200 (25%) showed an effect of 50% or more. The list shows a part of the results.

Tested on: P. falciparum stage V gametocytes
Parameters: BacTiter-Glo ATP luminescence viability of purified stage V gametocytes in 384-well plates, per cent inhibition versus DMSO
Conditions: 48 h, 5 µM; inhibitor

| SMILES | % Inhibition |
| --- | --- |
| COc1ccc(NC(=O)[C@H](Cc2ccccc2)Nc2cc(C)nc(NCC3CCCCC3)n2)cc1 [TCMDC-134929] | 14.59% |
| CC(C)(C)c1ccc(CNCC(C)(C)c2nc(-c3ccc(Cl)c(O)c3)c(-c3ccnc(N)n3)[nH]2)cc1 [TCMDC-141165] | 3.988% |
| Cc1c2c(nn1-c1ccccc1)C(c1ccccc1)N(c1ccccc1)C2=O (centres unmarked) [TCMDC-131674] | -2.033% |
| O=C(NCc1cccc(F)c1)c1ccc(O)c(-c2cc(Cl)cc(Cl)c2)c1 [TCMDC-140157] | -3.983% |
| O=C(/C=C/c1ccc(Cl)c(Cl)c1)NCCCCCN1CCC(NC(=O)Nc2ccccc2F)CC1 [TCMDC-139386] | -2.666% |
| Cc1ccc(C)c2sc(N(CCCn3ccnc3)C(=O)c3ccco3)nc12 [TCMDC-124924] | 13.91% |
| CCOC(=O)c1ccc(-c2cnoc2-c2cc(CC)c(OC)cc2O)o1 [TCMDC-124201] | -15.35% |
| CCc1nnc2sc(-c3cccc(NC(=O)c4ccc(C)c([N+](=O)[O-])c4)c3)nn12 [TCMDC-125124] | -17.45% |
| COc1ccc2nccc(NC(=O)N3CCC(NCc4cc5c(F)ccc(F)c5[nH]4)CC3)c2n1 [TCMDC-140784] | -20.31% |
| O=C(NCCCCCCNCc1ccc(-c2ccccc2)cc1)Nc1ccc(Cl)c(Cl)c1 [TCMDC-140706] | 4.226% |
| Cc1cccc2[nH]c(-c3cccc(-c4cccc(NC(=O)CNc5ccc(C(N)=O)cc5)c4)c3)nc12 [TCMDC-132165] | -3.752% |
| COc1ccc2nccc([C@@H](O)CN3CCC(NCc4ccc5c(c4)NC(=O)C(C)(C)O5)CC3)c2c1 [TCMDC-141097] | 21.74% |
| COc1ccccc1N1CCN(c2cccc(F)c2C#N)CC1 [TCMDC-124862] | -55.85% |
| O=C(Nc1cccc(CN2CCCN(Cc3ccc(O)cc3)CC2)c1)c1ccc2ccccc2c1 [TCMDC-141857] | 26.89% |
| O=C(CC(=O)Nc1cc(Cl)cc(Cl)c1)Nc1cc(Cl)cc(Cl)c1 [TCMDC-124303] | 1.845% |
| O=C(/C=C/c1ccc(Cl)c(Cl)c1)NCCCCCN1CCCN(C(=O)Nc2ccc(Br)cc2)CC1 [TCMDC-135761] | -59.24% |
| CC(C)N1CCC(N(Cc2ccc(-c3ccc(C(F)(F)F)cc3)cc2)C(=O)Cn2c(CCc3cccc(F)c3F)cc(=O)c3c2CCC3)CC1 [TCMDC-141280] | 120.6% |
| COc1ccc2nccc([C@@H](O)CN3CCC(NCc4cc5c(cc4F)SCC(=O)N5)CC3)c2n1 [TCMDC-141432] | 52.03% |
| CCC(C)CC(=O)Nc1ccc(OC)c(S(=O)(=O)N[C@@H]2CCN(C#N)C2)c1 (stereo partly drawn) [TCMDC-134061] | 14.31% |
| O=c1cc(NCCCN(Cc2cc3c(Cl)cc(Cl)cc3[nH]2)Cc2cc3c(Cl)cc(Cl)cc3[nH]2)[nH]c2ccccc12 [TCMDC-139849] | 1.838% |
| Cc1[nH]c(C)c(-c2ccc(OCc3cccc(C(F)(F)F)c3)nc2)c(=O)c1Br [TCMDC-135656] | 74.31% |
| CCN(CC)c1ccc(C=CC(=O)NCCN2CCC(N(C)C3CCCCC3C)CC2)cc1 (stereo not drawn) [TCMDC-124445] | -34.59% |
| COc1ccc2nccc([C@@H](O)CN3CCC(NC(=O)CCC(=O)c4cc(C(C)(C)C)ccc4OC)CC3)c2c1 [TCMDC-141108] | 21.12% |
| COc1cc(OC)cc(-c2nn(-c3ccc([N+](=O)[O-])cc3C#N)c(=S)n2Cc2ccco2)c1 [TCMDC-134715] | 75.07% |

| SMILES | % Inhibition |
| --- | --- |
| O=c1[nH]c(NCCCCCN2CCC(c3c[nH]c4ccccc34)CC2)ncc1Cc1ccc(Cl)c(Cl)c1 [TCMDC-139189] | 16.9% |
| O=C(Nc1cccc(CN2CCCN(Cc3ccc4c(c3)OCO4)CC2)c1)c1cc2ccccc2s1 [TCMDC-141865] | 83.34% |
| CCCCn1c(C(C)Oc2ccc(Cl)cc2Cl)nc2cc(S(N)(=O)=O)ccc21 (centres unmarked) [TCMDC-125564] | 8.97% |
| Cc1cccc2nc(-c3ccc(-c4ccc(CN5CCCC(O)C5)cc4)cc3)[nH]c12.O=C(O)C(F)(F)F (stereo not drawn) [TCMDC-133826] | 35.59% |
| CN1CCCN(c2ccnc3cc4c(cc23)N(C(=O)c2ccc(Cl)cc2)CC4)CC1 [TCMDC-140240] | 94.93% |
| CCOCc1cnc(C)nc1NCC(=O)c1c(C)[nH]c2cc(C)ccc12 [TCMDC-124067] | -5.397% |
| C#CCOc1ccccc1CN1CCC(N2CCc3cc(NC(=O)c4cc(C)on4)ccc32)C1 (centres unmarked) [TCMDC-135075] | -4.764% |
| CS(=O)(=O)c1ccc(CCNCc2ccc(-c3ccc(CNC4Cc5ccccc5C4)cc3)nc2)cc1 [TCMDC-141615] | 5.211% |
| Clc1ccc(-c2ccc(CNCCCN3CCCC3)cc2)cc1 [TCMDC-140148] | 75.83% |
| COCCNCc1ccc(-c2cccc(CNC3CCN(Cc4ccccc4)CC3)c2)cc1 [TCMDC-140482] | 107.8% |
| CCCNC(=O)Nc1ccc(N(C)c2ccnc(NC3CC3)n2)cc1 [TCMDC-138764] | 12.51% |
| O=C(Nc1cccc(C(F)(F)F)c1)N1CCOC(CCN2CCC(c3ccccc3)CC2)(c2ccc(Cl)c(Cl)c2)C1 (centres unmarked) [TCMDC-135345] | -74.75% |
| Cc1ccccc1N1CCN(c2ccc(C(=O)Nc3ccccc3)cn2)CC1 [TCMDC-134582] | 6.226% |
| COc1cc2nc(NCCCOC(C)C)n3nc(-c4ccccc4)nc3c2cc1OC [TCMDC-124450] | 5.714% |
| COC(=O)C(Cc1ccccc1)NC(=O)NC1CCN(c2ccnc(Nc3ccc(F)cc3)n2)C1 (centres unmarked) [TCMDC-133597] | 34.56% |
| Cc1nc2c(s1)c(=O)cc(CCc1cccc(F)c1F)n2CC(=O)N(Cc1ccc(-c2ccc(C(F)(F)F)cc2)cc1)C1CCN(C(C)C)CC1 [TCMDC-141264] | 113.7% |
| CC(=O)Nc1ccccc1OCc1cc2cc(C(=O)N3CCC(N4C(=O)OCc5ccccc54)CC3)ccc2o1 [TCMDC-138453] | 6.686% |
| N#Cc1cnc(Nc2ccc(Oc3ccccc3)cc2)nc1Nc1cccc(S(N)(=O)=O)c1 [TCMDC-138613] | -50.28% |
| NCC1CCCN1Cc1ccc(-c2ccc(-c3nc4ccc(F)cc4[nH]3)cc2)cc1 (stereo not drawn) [TCMDC-132994] | 65.53% |
| COc1cc2nc(N3CCN(C(=O)c4ccco4)CC3)nc(NCc3ccccc3)c2cc1OC [TCMDC-132028] | 52.38% |
| CCCCOc1ccc(/C=C/c2ccc(-c3c(C)[nH]c(C)c(Cl)c3=O)s2)cc1 [TCMDC-136086] | 60.63% |
| Cc1nc(-c2nc(N3CCC(C(N)=O)CC3)ncc2-c2ccsc2)sc1C [TCMDC-125362] | 25.42% |
| COc1ccc2ccccc2c1CNCC1CCN(CC2CCCCC2)CC1 [TCMDC-141412] | -44.03% |
| CN1CCCC(CN2CCN(Cc3ccc(-c4ccc(-c5nc6ccccc6[nH]5)s4)cc3)CC2)C1 (centres unmarked) [TCMDC-133889] | 85.26% |

| SMILES | % Inhibition |
| --- | --- |
| COc1ccc2nccc(N3CCC(CCNCc4ccc5c(n4)NC(=O)CO5)CC3)c2c1.Cl [TCMDC-141904] | -28.1% |
| COCCOc1nc(N)nc2ncc(Cc3cc(OC)ccc3OC)c(C)c12 [TCMDC-137754] | 36.3% |
| COc1cc2c(Nc3cccc(NC(=O)c4ccccc4)c3)ncnc2cc1OCCCN1CCOCC1 [TCMDC-135174] | 18.79% |
| Clc1ccc(Cl)c2[nH]c(CNCCCNc3nc4ccccc4[nH]3)cc12 [TCMDC-139957] | 50.82% |
| CNC(=O)c1ccc2nc(-c3ccc(-c4ccccc4)cc3)n(CC3CCN(CC4CCCC4)CC3)c2c1 [TCMDC-136523] | 25.32% |
| CN(Cc1cnc2nc(N)nc(N)c2n1)c1ccc(C(=O)N[C@@H](CCC(=O)O)C(=O)O)cc1 [TCMDC-125858] | -8.966% |
| COc1ccc(OC)c(-c2ccc(O)c(CNCC(C)c3ccccc3)c2)c1 (centres unmarked) [TCMDC-124647] | 7.623% |
| O=C(Nc1ccc2ccccc2n1)c1ccccc1-c1ccccc1 [TCMDC-125339] | -5.994% |
| Brc1cc(Br)c2c(c1)C(NCCCNc1nc3ncccc3[nH]1)CCN2 (centres unmarked) [TCMDC-140066] | -91.96% |
| O=C(c1ccc(Cl)c(Cl)c1)N1CCc2c([nH]c3ccccc23)C1CN1CCCC1 (centres unmarked) [TCMDC-139011] | 81.19% |
| C[C@H](NC(=O)c1c(CN2CCC(N3CCCCC3=O)CC2)c(-c2cccs2)nc2ccccc12)C1CCCCC1 [TCMDC-141620] | -63.06% |
| Cc1cc(NN=Cc2ccc(F)cc2)c2cccc(C)c2n1 [TCMDC-142082] | 83.37% |
| CCCCc1ccc(C(=O)NC2CCN(C[C@H](O)c3ccnc4ccc(OC)cc34)CC2)cc1 [TCMDC-141040] | -10.19% |
| COc1cccc(C(O)CNc2ccnc(Nc3ccc(Cl)cc3)n2)c1 (stereo not drawn) [TCMDC-136575] | 5.772% |
| CCN1CCC(N(Cc2ccc(-c3ccc(C(F)(F)F)cc3)cc2)C(=O)Cn2nc(C)c(=O)cc2SCc2ccc(F)cc2)CC1 [TCMDC-141284] | 72.73% |
| COc1ccc(CNc2nc(NCCc3ccccc3)c3cc(OC)c(OC)cc3n2)cc1OC [TCMDC-132019] | 85.76% |
| COc1cc(CN2CCC(NC(=O)[C@H](Cc3ccccc3)NC(=O)Nc3ccc(Oc4ccccc4)cc3)C2)ccc1O (some centres unmarked) [TCMDC-140500] | -15.62% |
| CC(CCc1ccccc1)NCC(O)c1ccc2c3c(cccc13)S(=O)(=O)N2C (stereo not drawn) [TCMDC-131253] | 8.689% |
| CCC(CC)N1CCN(CC(=O)Nc2ccc([N+](=O)[O-])cc2C(=O)Nc2cccc(OC)c2)CC1 [TCMDC-123679] | -23.44% |
| COc1ccc(Cl)cc1NC(=O)C(C)N1CCN(S(=O)(=O)c2ccccc2F)CC1 (centres unmarked) [TCMDC-123567] | -51.26% |
| COc1ccc(CNCc2ccc(-c3cccc(-c4nc5ccccc5[nH]4)c3)cc2)cc1.O=C(O)C(F)(F)F [TCMDC-132546] | 33.45% |
| O=C(Nc1ccc(Cl)cn1)c1sc2ccccc2c1O [TCMDC-124520] | -11.35% |
| CN(CCCCCN1CCC(NC(=O)Nc2ccc(C(F)(F)F)cc2)C1)C(=O)/C=C/c1ccc(Cl)c(Cl)c1 (centres unmarked) [TCMDC-139531] | 79.06% |
